Only some compounds are listed: those with a hit (about 1.6% of all), similar ones and a draw of the others.
KCNQ2 block = inhibitors of rat KCNQ2 potassium channel. B-score at 10 µM. actives 1.1% (n = 310,000). CHO-K1 KCNQ2, FluxOR thallium flux, 20 min; hits give low values;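 active means fluorescence ratio B-score at most minus 3 library SDs, with starting brightness B-score within 2 library SDs, cut at about -5.5 in these data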
KCNQ2 enhance = enhances the rat KCNQ2 potassium channel; O88943; CHO-K1 KCNQ2, FluxOR thallium flux fluorescence; hits give high values; B-score at 10 µM; actives 0.54% (n = 310,000);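 active means fluorescence ratio B-score at least 3 SD of library B-scores, with initial fluorescence B-score within 3 of them, cut at about 5.3 in these data; same plate scores as AID 2156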;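 further: B-score of peak minus minimum over baseline fluorescence ratio after K+ and Tl+ stimulus; positive B-score means potentiation of KCNQ2 with more thallium influx and brighter signal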
Kir21 conf inh = confirmation of mouse Kir2.1 potassium channel inhibitors | actives 41% (n = 2,300) | shares compounds with KCNQ2 enhance | Tl flux remaining, % of negative control (hits give low values), % at 10 µM | Kir2.1-expressing cells, FluxOR thallium flux fluorescence; hits give low values;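 active means Primary-screen hit whose thallium flux fell at least 3 control SD below untreated wells in both duplicates, with normal baseline fluorescence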
HEK293 Tl flux = counter-screen for Kir2.1 inhibitors: effect in parental HEK293 cells | FluxOR thallium flux fluorescence; 0% = unstimulated blank wells | shares compounds with KCNQ2 enhance | FluxOR signal as % of negative control (100 = no effect), % at 10 µM | actives 19% (n = 2,300);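 active means dye signal at least 3 control SD above or below untreated wells in both duplicates, raw fluorescence within 3, either direction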;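 further: percent is based on the flux ratio of peak minus minimum fluorescence over baseline F0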
CHO-K1 Tl ctr = counter-screen for KCNQ2 potentiators: effect in parental CHO-K1 cells; shares compounds with KCNQ2 enhance; FluxOR thallium flux fluorescence; zero = vehicle mean+3SD, 100% = vehicle-minus-blank window; actives 43% (n = 1,200); activity increase over 3SD of controls, % at 10 µM;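 active means signal rise of at least 3 SD above the untreated control mean, in both duplicate wells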;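 further: counter screen of KCNQ2 potentiator hits so any rise reflects channel-independent effects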
KCNQ1 sel pot = tests whether KCNQ2 potentiators also act on human KCNQ1; shares compounds with KCNQ2 enhance; CHO KCNQ1 stable, FluxOR thallium flux fluorescence; beyond 3SD, as % of vehicle-control signal; activation over 3SD threshold, % at 10 µM; actives 28% (n = 1,200); AID 2283;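 active means fluorescence ratio rise of at least 3 SD of vehicle wells above their mean, in both replicate wells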
Target sequence (P51787 whole entry, looked up): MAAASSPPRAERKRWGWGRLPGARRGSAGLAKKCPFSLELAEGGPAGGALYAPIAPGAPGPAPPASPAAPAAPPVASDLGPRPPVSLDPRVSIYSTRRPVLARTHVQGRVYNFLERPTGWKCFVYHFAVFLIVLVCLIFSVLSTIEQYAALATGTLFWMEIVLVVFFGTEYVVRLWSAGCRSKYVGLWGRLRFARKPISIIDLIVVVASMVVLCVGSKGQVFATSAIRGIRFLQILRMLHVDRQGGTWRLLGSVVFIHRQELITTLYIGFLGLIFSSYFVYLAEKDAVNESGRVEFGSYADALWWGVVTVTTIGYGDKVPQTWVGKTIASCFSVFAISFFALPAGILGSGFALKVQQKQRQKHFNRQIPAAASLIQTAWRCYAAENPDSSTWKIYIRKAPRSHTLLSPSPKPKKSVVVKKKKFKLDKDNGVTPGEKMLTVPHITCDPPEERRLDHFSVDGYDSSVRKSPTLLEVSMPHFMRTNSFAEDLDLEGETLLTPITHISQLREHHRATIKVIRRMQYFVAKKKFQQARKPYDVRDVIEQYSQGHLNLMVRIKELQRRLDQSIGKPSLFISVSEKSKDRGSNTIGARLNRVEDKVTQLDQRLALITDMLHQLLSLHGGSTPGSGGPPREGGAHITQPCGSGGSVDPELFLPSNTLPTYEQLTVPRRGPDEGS
KCNQ2 pot confirm = confirmation of rat KCNQ2 potassium channel potentiators. shares compounds with KCNQ2 enhance. CHO-KCNQ2 cells, FluxOR thallium flux fluorescence. potentiation, less the hit threshold, % at 10 µM. actives 68% (n = 1,200). AID 2287;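 active means fluorescence ratio rising 3 SD or more over the vehicle control mean in both replicates, plus primary screen hit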;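 further: peak minus minimum thallium fluorescence divided by baseline after K/Tl stimulus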
Kir2-1 sel = mouse Kir2.1 off-target activity of KCNQ2 potentiators | activity over 3SD threshold, % at 10 µM | shares compounds with KCNQ2 enhance | HEK293 Kir2.1, FluxOR thallium flux fluorescence | actives 2% (n = 1,200);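 active means fluorescence ratio rise of at least 3 SD above the vehicle-control mean, seen in both replicates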
KCNQ2 W236L MoA = KCNQ2 potentiators acting on retigabine-insensitive rat KCNQ2 W236L mutant | shares compounds with KCNQ2 enhance | CHO KCNQ2-W236L, automated patch clamp current | current increase over 3SD of negative controls (%), hits give high values, % at 25 µM | actives 10% (n = 940);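 active means current increase at least 3 SD of the untreated controls above them in both duplicate recordings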
A number is an active result.

Cc1c(C(=O)NC2CCN(Cc3ccccc3)C2)oc2ccc(Br)cc12 (stereo not given) was read as KCNQ2 block inactive, Kir21 conf inh 60% and HEK293 Tl flux inactive.
For O=C(NC1CCOc2ccccc21)c1ccccn1 (stereo not given) the results were KCNQ2 block inactive and KCNQ2 enhance inactive.
`Cc1ccc(S(=O)(=O)N2CCN(C(=O)NCc3ccc(C(=O)O)cc3)CC2)cc1` gave KCNQ2 block inactive and KCNQ2 enhance inactive.
COc1cc(C(=O)N/C(=C\c2cn(S(=O)(=O)N(C)C)c3ccccc23)C(=O)N2CCCC2)cc(OC)c1OC was read as KCNQ2 block inactive and KCNQ2 enhance inactive.
Nn1c(SCc2ccc(F)cc2)nnc1-c1ccncc1 was read as KCNQ2 block inactive and KCNQ2 enhance inactive.
For COc1ccc(C2(C(=O)NCCc3ccccc3)CCCC2)cc1 the results were KCNQ2 block inactive.
`Oc1c(Br)cc(/C=N/n2c(-c3ccccc3)n[nH]c2=S)c(Br)c1O` gave KCNQ2 block inactive.
`Cc1cc(Cl)ccc1NC(=S)N1CCN(Cc2ccc3c(c2)OCO3)CC1` gave KCNQ2 block inactive.
Screening COc1ccc(NC(=O)c2csc3c2CCCC3)cc1 returned KCNQ2 block inactive.
O=C(Cc1ccsc1)NCC(=O)Nc1ccc(F)c(F)c1 was read as KCNQ2 block inactive and KCNQ2 enhance inactive.
`Cc1cc(Cl)cc(C)c1OCCOCCNCc1ccccc1` gave KCNQ2 block inactive, Kir21 conf inh 14.5% and HEK293 Tl flux inactive.
Screening COc1cccc2sc(Nc3nnc(-c4cccs4)o3)nc12 returned KCNQ2 block inactive, KCNQ2 enhance 10, Kir21 conf inh inactive, HEK293 Tl flux 350%, CHO-K1 Tl ctr 80, KCNQ1 sel pot inactive, KCNQ2 pot confirm 50, Kir2-1 sel inactive and KCNQ2 W236L MoA inactive.
Screening Cc1cc(C)nc(NCCCc2ccccc2)n1 returned KCNQ2 block inactive.
O=C(NCCCNC(=O)c1ccco1)c1ccc(Cl)cc1 was read as KCNQ2 block inactive.
`O=C(CN1CCN(S(=O)(=O)c2ccc(F)cc2)CC1)NC1CCCC1` gave KCNQ2 block inactive and KCNQ2 enhance inactive.
Screening CCn1c(SCc2cccc(C)c2)nnc1-c1ccccc1 returned KCNQ2 block inactive, Kir21 conf inh 57% and HEK293 Tl flux inactive.
`CC1=NN(C(=O)CSCc2ccccc2)C(O)(c2ccc(Cl)cc2)C1` (stereo not given) gave KCNQ2 block inactive.
Screening O=C(NC1CC1)C1CCN(C(=O)c2ccc(Cl)cc2Cl)CC1 returned KCNQ2 block inactive and KCNQ2 enhance inactive.
`Cc1ccc(Oc2ccccc2NC(=O)CN2C(=O)NC3(CCCC3)C2=O)cc1` gave KCNQ2 block inactive, KCNQ2 enhance 6.3, Kir21 conf inh inactive, HEK293 Tl flux inactive, CHO-K1 Tl ctr 26, KCNQ1 sel pot 22, KCNQ2 pot confirm 13, Kir2-1 sel inactive and KCNQ2 W236L MoA inactive.
`COc1ccc(OC)c(-c2nc(C(=O)NCC3CCCO3)cc3c2[nH]c2ccccc23)c1` (stereo not given) gave KCNQ2 block inactive.
For O=C(Nc1cccc(OC(F)(F)F)c1)c1ccc(Br)o1 the results were KCNQ2 block inactive, KCNQ2 enhance 11, Kir21 conf inh inactive, HEK293 Tl flux inactive, CHO-K1 Tl ctr 12, KCNQ1 sel pot inactive, KCNQ2 pot confirm inactive, Kir2-1 sel inactive and KCNQ2 W236L MoA 22%.
CCN(CC)S(=O)(=O)c1ccc(N2CCOCC2)c(NC(=O)CCOc2ccccc2)c1 was read as KCNQ2 block inactive.
O=C(/C=C/c1cccc(Br)c1)NC1CCN(Cc2ccccc2)CC1 was read as KCNQ2 block inactive, Kir21 conf inh 39% and HEK293 Tl flux inactive.
Screening O=C(Nc1ccc(OCc2ccccc2)cc1)Nc1cccnc1 returned KCNQ2 block inactive, KCNQ2 enhance 7.2, Kir21 conf inh inactive, HEK293 Tl flux inactive, CHO-K1 Tl ctr inactive, KCNQ1 sel pot 64, KCNQ2 pot confirm 11, Kir2-1 sel inactive and KCNQ2 W236L MoA inactive.
`Cc1ccc(S(=O)(=O)NC2c3cccc4cccc(c34)C2Sc2n[nH]c(N)n2)cc1` (stereo not given) gave KCNQ2 block inactive.
For CO/N=C(/COc1ccc(F)cc1)c1ccc(OC)cc1 the results were KCNQ2 block inactive.
`COc1c(Cl)cc(Cl)cc1CNCc1ccccc1` gave KCNQ2 block inactive.
Screening Cc1ccc(S(=O)(=O)CC(O)COc2ccc(F)cc2Cl)c(C)c1 (stereo not given) returned KCNQ2 block inactive, KCNQ2 enhance inactive, Kir21 conf inh 52% and HEK293 Tl flux inactive.
COc1ccccc1CNC(=O)COC(=O)c1nccnc1N was read as KCNQ2 block inactive and KCNQ2 enhance inactive.
CCCC(=O)NC(Nc1ccccc1F)C(Cl)(Cl)Cl (stereo not given) was read as KCNQ2 block inactive, KCNQ2 enhance inactive, Kir21 conf inh 58.0% and HEK293 Tl flux 62.5%.
`CC(C)Cn1c(=O)c(C(=O)NCc2ccccn2)c(O)c2ccccc21` gave KCNQ2 block inactive, KCNQ2 enhance 15, Kir21 conf inh inactive, HEK293 Tl flux inactive, CHO-K1 Tl ctr inactive, KCNQ1 sel pot inactive, KCNQ2 pot confirm inactive and Kir2-1 sel inactive.
`O=C(NCC1COc2ccccc2O1)c1cccs1` (stereo not given) gave KCNQ2 block inactive.
For COc1ccc(C(=O)C2CCN(CC(=O)Nc3ccc(C)cc3)CC2)cc1 the results were KCNQ2 block inactive.
`CN(CCOCCOc1ccc2ccccc2c1)Cc1ccccc1` gave KCNQ2 block inactive, Kir21 conf inh 17% and HEK293 Tl flux inactive.
